MazEF act – MazEF (E. coli) toxin RNase activation | P0AE70 | activation, % at 20 µM | 350,000 compounds, 0.32% hits | AID 504720 | FAM/BHQ RNA-DNA oligo cleavage fluorescence, 5 h; in the data active = activation above about 50%
FadD28 binding – M. tuberculosis FadD28 bisubstrate binding inhibition; FadD28 bisubstrate probe binding, fluorescence polarization; inhibition, % at 12.5 µM; 360,000 compounds, 0.22% hits; AID 588549; in the data active = inhibition above about 8.5%, passing the limit was not always enough
Mtb betalactam – beta-lactam sensitization of Mtb H37Rv; 330,000 compounds, 0.27% hits; M. tuberculosis H37Rv growth with meropenem, percent inhibition; inhibition, % at 25 µM; call rule not given here;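 note: growth measured after seven days incubation then overnight dye step; 0% = bacteria only wells and 100% = bacteria with antibiotic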
Rv3671c inh – Rv3671c (M. tuberculosis) protease inhibition. P9WHR9. inhibition, % at 5.96 µM. 320,000 compounds, 0.048% hits. AID 2606; in the data active = inhibition above about 38%;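 note: extracellular domain of Rv3671c used as enzyme; 0% = enzyme with DMSO and 100% = no enzyme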
Vc quorum ag – quorum light induction in luxS cqsA deficient V. cholerae; V. cholerae BH1578 lux reporter, luminescence, 6 h; activation, % at 18.7 µM; 350,000 compounds, 0.16% hits; AID 588436; in the data active = activation mostly above about 9.7%, no sharp cut-off
UGM FP inh – inhibitors of M. tuberculosis UDP-galactopyranose mutase; purified UGM, fluorescence polarization probe displacement; AID 504406; inhibition, % at 10 µM; P9WIQ1; 320,000 compounds, 0.06% hits; in the data active = inhibition above about 10%, passing the limit was not always enough
Target sequence (P9WIQ1 whole entry, looked up): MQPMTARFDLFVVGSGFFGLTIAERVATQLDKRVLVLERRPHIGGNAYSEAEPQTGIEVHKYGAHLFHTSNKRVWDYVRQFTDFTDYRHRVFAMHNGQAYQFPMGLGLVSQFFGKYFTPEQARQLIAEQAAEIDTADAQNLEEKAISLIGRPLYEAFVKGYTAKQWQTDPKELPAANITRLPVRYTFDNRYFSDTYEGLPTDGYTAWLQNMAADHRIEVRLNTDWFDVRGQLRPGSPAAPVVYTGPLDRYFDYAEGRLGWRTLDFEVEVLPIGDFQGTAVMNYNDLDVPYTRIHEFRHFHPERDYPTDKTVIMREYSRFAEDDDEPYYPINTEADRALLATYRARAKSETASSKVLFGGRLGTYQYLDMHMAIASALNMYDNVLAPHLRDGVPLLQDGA
* marks the source's active call; other numbers are inactive results. Hits are enriched below; roughly 0.74% of the tested compounds scored in any of these assays.

How did COc1cc(O)ccc1C(=O)CCc1ccc(O)cc1 do in these assays?
MazEF act: -1; FadD28 binding: -1; Mtb betalactam: 4; Rv3671c inh: -1; Vc quorum ag: -1; UGM FP inh: -4

How did Cc1nc2sc(C(=O)OCC(=O)N3c4ccccc4CC3C)c(C)c2c(=O)[nH]1 (stereo not given) do in these assays?
MazEF act: 72*; FadD28 binding: 0; Mtb betalactam: 3; Rv3671c inh: -9; Vc quorum ag: 2; UGM FP inh: 2

How did O=C1c2cccc3c(O)ccc(c23)C(=O)N1Cc1ccccc1 do in these assays?
MazEF act: 380*; FadD28 binding: 1; Mtb betalactam: 2; Rv3671c inh: 11; Vc quorum ag: inactive; UGM FP inh: -2

Results for S=c1[nH]ncn1/N=C/c1ccco1 ?
MazEF act: -1; FadD28 binding: 0; Vc quorum ag: 0

Results for N#CC(C(=O)NCCc1ccccc1)c1nc2ccccc2nc1N1CCCCC1 (stereo not given) ?
MazEF act: 150*; FadD28 binding: 0; Mtb betalactam: -1; Rv3671c inh: 4; Vc quorum ag: 0; UGM FP inh: 5

Results for COc1cc(/C=C2/SC(=S)NC2=O)ccc1OS(=O)(=O)c1ccc(C)cc1 ?
MazEF act: -8; FadD28 binding: -12; Mtb betalactam: 50; Rv3671c inh: -24; Vc quorum ag: inactive; UGM FP inh: -2

What do the screens show for `CCc1ccc2c(c1)c1nnc(NN)nc1n2C`?
MazEF act: 5; FadD28 binding: -1; Mtb betalactam: 1; Rv3671c inh: 1; Vc quorum ag: 1; UGM FP inh: -4

What do the screens show for `O=[N+]([O-])c1ccccc1S(=O)(=O)N1CCN(c2ccc(F)cc2)CC1`?
MazEF act: -2; FadD28 binding: -6; Mtb betalactam: -1; Rv3671c inh: 0; Vc quorum ag: 0; UGM FP inh: 1

Results for COc1cc(C(=O)NCCC(=O)N2CCC3(CC2)NCCc2[nH]cnc23)cc(OC)c1OC ?
MazEF act: 10; FadD28 binding: 0; Mtb betalactam: 7; Rv3671c inh: -9; Vc quorum ag: inactive; UGM FP inh: 1

Results for Cn1c(N/N=C/c2cccs2)cc(=O)n(C)c1=O ?
MazEF act: -1; FadD28 binding: -3; Mtb betalactam: -5; Rv3671c inh: 4; Vc quorum ag: 33*; UGM FP inh: -2

What do the screens show for `Cc1ccc(N(Cc2cc3cc(C)ccc3[nH]c2=O)C(=O)c2cccs2)cc1`?
MazEF act: 89*; FadD28 binding: -5; Mtb betalactam: 5; Rv3671c inh: -3; Vc quorum ag: 0

How did CS(=O)(=O)NCc1ccccc1Br do in these assays?
Mtb betalactam: 12; Rv3671c inh: 6; UGM FP inh: -1

What do the screens show for `COC(=O)c1cc2c(-c3ccccc3)c(C)c3ccccn3c-2c1C(=O)OC`?
MazEF act: 50*; FadD28 binding: 1; Mtb betalactam: 81; Rv3671c inh: 4; Vc quorum ag: inactive; UGM FP inh: 4

What do the screens show for `CC(=O)c1cccc(OCc2cc(C(=O)N3CCC(N4CCCCC4)CC3)no2)c1`?
MazEF act: 9; FadD28 binding: -1; Mtb betalactam: 11; Rv3671c inh: 5; Vc quorum ag: inactive; UGM FP inh: -1

Results for CC(C)Oc1ccc(CNC(=O)Cn2c(=O)c3cccn3c3cccnc32)cc1 ?
MazEF act: -33; FadD28 binding: -1; Mtb betalactam: 1; Rv3671c inh: -1; Vc quorum ag: 0; UGM FP inh: 2

What do the screens show for `COc1cc(/C=C2/C(=O)NN(c3ccc(Cl)c(Cl)c3)C2=O)cc([N+](=O)[O-])c1O`?
MazEF act: -6; FadD28 binding: 28*; Mtb betalactam: 41; Rv3671c inh: -2; Vc quorum ag: inactive; UGM FP inh: 4

How did Cc1ccc(N2CC(C(=O)Nc3ccc(N4CCOCC4)cc3)CC2=O)cc1C (stereo not given) do in these assays?
MazEF act: -2; FadD28 binding: -1; Mtb betalactam: 6; Rv3671c inh: 1; Vc quorum ag: inactive; UGM FP inh: 2

How did Cc1cn(CC(=O)c2ccccc2)c2ccccc12 do in these assays?
MazEF act: -15; FadD28 binding: -1; Mtb betalactam: 83; Rv3671c inh: 2; Vc quorum ag: inactive; UGM FP inh: 0

What do the screens show for `COc1ccccc1-c1nnc(SCC(=O)Nc2oc(C)c3c(C)n[nH]c(=O)c23)n1C`?
MazEF act: 8; FadD28 binding: 0; Mtb betalactam: -13; Rv3671c inh: 4; Vc quorum ag: -1; UGM FP inh: 3

Assay outcomes as filed in PubChem.
